In PubChem BioAssay (NCATS):
Records with an inconclusive call do not appear. Where a call stands in place of a potency, no number is given. Calls of active or inactive are those of the source. Calls follow the shape of the dose curve; as a rule, active = well fitted inhibition curve with a large enough effect; inconclusive = small, poorly fitted or top-dose-only effect; inactive = flat fitted curve, though single readings scatter.

Test system: CP194
Assay: qHTS profiling for inhibitors of Plasmodium falciparum proliferation (AID 504749); also: nearly all actives have a fitted effect of over 60% in size
Details: P. falciparum in erythrocytes, SYBR Green DNA, 72 h; series mostly up to 28.7 µM
How it was run: (§1)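 SYBR Green fluorescence (ex 485 nm, em 535 nm) reports parasite DNA after 72 h compound exposure of infected red cells at 0.3% parasitemia, 2.5% hematocrit; signal normalized to 0.29 uM artemisinin and vehicle wells.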
Potency is read from the fitted curve at half-maximal effect.

Row | Compound | Potency
1 | CC1(C)OC[C@@H]2O[C@@]3(C(=O)O)OC(C)(C)O[C@@H]3[C@@H]2O1 | inactive
2 | Cc1ccccc1N1C(=O)c2cc(N)ccc2N/C1=C\F | inactive
3 | CCC(C(=O)O)C1OC(C(C)C(O)C(C)C(=O)C(CC)C2OC3(C=CC(O)C4(CCC(C)(C5CCC(O)(CC)C(C)O5)O4)O3)C(C)CC2C)C(C)CC1C (stereo not drawn) | 75.7 nM (active)
4 | O=C1C(I)=CC(=C(c2cc(I)c(O)c(I)c2)c2ccccc2C(=O)O)C=C1I | inactive
5 | NC(=O)NC(CCC(=O)O)C(=O)O (stereo not drawn) | inactive
6 | COC1CC2CCC(C)[C@](O)(O2)C(=O)C(=O)N2CCCCC2C(=O)OC(C(C)CC2CCC(O)C(OC)C2)CC(=O)C(C)/C=C(/C)C(O)C(OC)C(=O)C(C)CC(C)C=CC=C/C=C\1C (stereo partly drawn) | 3380 nM (active)
7 | CC(=O)OCC(=O)[C@@]1(O)CCC2C3C[C@H](C)C4=CC(=O)C=CC4(C)C3C(O)CC21C (stereo partly drawn) | inactive
8 | CN[C@H](C)CCC=C(C)C | 675 nM (active)
9 | CC1(C)C2CC[C@]1(C)[C@@H](O)C2 | inactive
10 | OCC1O[C@H](Oc2ccc(O)cc2)C(O)C(O)C1O (stereo partly drawn) | inactive
11 | Nc1nc(F)nc2c1ncn2[C@@H]1O[C@H](CO)[C@@H](O)[C@H]1O | inactive
12 | CC1OC(OC2CCC3(C)C(CCC4C3CC(O)C3(C)C(C5=CC(=O)OC5)CCC43O)C2)CC(O)C1OC1CC(O)C(OC2CC(O)C(OC3OC(CO)C(O)C(O)C3O)C(C)O2)C(C)O1 (stereo not drawn) | inactive
13 | CC1OC(OCC2OC(Oc3c(-c4ccc(OCCO)c(OCCO)c4)oc4cc(OCCO)cc(O)c4c3=O)C(O)C(O)C2O)[C@@H](O)C(O)C1O (stereo partly drawn) | inactive

Test system: CP201
Assay: as above
Details: P. falciparum in erythrocytes, SYBR Green DNA, 72 h; series mostly up to 28.7 µM
How it was run: as §1

Row | Compound | Potency
14 | CCCCCCCCCCCCCCCC(=O)OC[C@H](O)[C@H]1OC[C@@H](O)[C@@H]1O | inactive
15 | CCCCC(=O)OCC(=O)[C@]1(O)Cc2c(O)c3c(c(O)c2[C@H](OC2CC(NC(=O)C(F)(F)F)C(O)C(C)O2)C1)C(=O)c1c(OC)cccc1C3=O (stereo partly drawn) | 4780 nM (active)
16 | C[C@H]1OC(OC2C(O)[C@@H](O)C(OC3C(O)[C@@H](O)C(O)O[C@@H]3CO)O[C@@H]2CO)[C@H](O)C(O)C1N[C@H]1C=C(CO)[C@@H](O)[C@H](O)C1O (stereo partly drawn) | inactive
17 | CCN(CC)CC(=O)Nc1c(C)cc(C)cc1C | inactive
18 | CC(=O)N[C@H]1[C@H](O[C@@H]2c3ccc(c(Cl)c3)Oc3cc4cc(c3O[C@@H]3O[C@H](CO)[C@@H](O)[C@H](O)C3C)Oc3ccc(cc3Cl)C[C@H]3NC(=O)[C@@H](N)c5ccc(O)c(c5)Oc5cc(O)cc(c5)[C@H](NC3=O)C(=O)N[C@H]4C(=O)N[C@H]3C(=O)N[C@@H]2C(=O)N[C@@H](C(=O)O)c2cc(O)cc(O[C@H]4O[C@H](CO)[C@@H](O)C(O)[C@@H]4O)c2-c2cc3ccc2O)O[C@H](CO)[C@@H](O)[C@@H]1O (stereo partly drawn) | inactive
19 | NC(=O)c1ncn(C2OC(CO)C(O)C2O)c1N (stereo not drawn) | inactive
20 | C[C@H]1[C@@H](OC(=O)CCC(=O)O)OC2OC3(C)CC[C@H]4[C@H](C)CC[C@@H]1[C@@]24OO3 (stereo partly drawn) | 12 nM (active)
21 | CC1(Cn2ccnn2)[C@H](C(=O)O)N2C(=O)C[C@H]2S1(=O)=O (stereo partly drawn) | inactive
22 | CN(C)CC/C=C1\c2ccccc2COc2ccc(CC(=O)O)cc21 | inactive
23 | CCCC(=O)O[C@]1(C(=O)COC(C)=O)CC[C@H]2C3C[C@H](F)C4=CC(=O)C=CC4(C)[C@@]3(F)[C@@H](O)CC21C (stereo partly drawn) | inactive
24 | OCCN1CC(O)C(O)C(O)C1CO (stereo not drawn) | inactive
25 | COc1cc2c(cc1O)CCN[C@@]21CS[C@H]2c3c(OC(C)=O)c(C)c4c(c3C(COC1=O)N1C2C2c3c(cc(C)c(OC)c3O)CC([C@@H]1O)N2C)OCO4 (stereo partly drawn) | 1.3 nM (active)
26 | CC(CCC(=O)O)C1CCC2C3C(=O)C[C@@H]4CC(=O)CC[C@@]4(C)C3CC(=O)[C@]12C (stereo partly drawn) | inactive
27 | C[n+]1c2cc(N)ccc2cc2ccc(N)cc21 | 1690 nM (active)
28 | O=C(OC[C@@H]1O[C@@](O)(COC(=O)c2cccnc2)[C@H](OC(=O)c2cccnc2)[C@H]1OC(=O)c1cccnc1)c1cccnc1 | inactive
29 | O=[N+]([O-])O[C@H]1CO[C@H]2[C@@H]1OC[C@H]2O | inactive
30 | COc1cccc(OC)c1C(=O)NC1C(=O)N2C1SC(C)(C)C2C(=O)O (stereo not drawn) | inactive
31 | NC[C@@H]1O[C@H](OC2[C@@H](CO)O[C@@H](OC3[C@H](O)[C@H](N)C[C@H](N)[C@H]3OC3O[C@H](CO)[C@@H](O)[C@H](O)[C@@H]3N)[C@H]2O)C(N)[C@H](O)[C@@H]1O (stereo partly drawn) | inactive
32 | Cc1ccc(S(=O)(=O)NC(=O)NC(C)Cc2ccccc2)cc1 (stereo not drawn) | inactive
33 | OCCOC[C@H]1O[C@H](OCCO)[C@H](OCCO)[C@@H](OCCO)[C@@H]1OCCO (tested in a mixture with another compound) | inactive

Row | Compound | Potency
34 | C[S+](C)CC[C@H](N)C(=O)O | inactive
35 | CC[C@@H]1/C=C(\C)C[C@H](C)C[C@H](OC)[C@H]2O[C@@](O)(C(=O)C(=O)N3CCCC[C@H]3C(=O)O[C@H](/C(C)=C/[C@@H]3CC[C@H](Cl)[C@H](OC)C3)[C@H](C)[C@@H](O)CC1=O)[C@H](C)C[C@@H]2OC | inactive
36 | NC(=O)C1CC2(NC(=O)NC2=O)c2cc(F)ccc2O1 (stereo not drawn) | inactive
37 | CN1[C@@H]2CC[C@@H]1CC(OC(=O)[C@H](CO)c1ccccc1)C2 (stereo partly drawn) | inactive
38 | CC[C@@]1(O)C[C@H](O[C@H]2C[C@@H](N(C)C)[C@@H](O[C@H]3C[C@@H](O)[C@@H](O[C@H]4CCC(=O)[C@@H](C)O4)[C@@H](C)O3)[C@@H](C)O2)c2c(cc3c(c2O)C(=O)c2c(O)cccc2C3=O)[C@H]1C(=O)OC | 1510 nM (active)
39 | CCCCCCCCCCCC(=O)OCC(O)C1OCC(O)C1O (stereo not drawn) | inactive
40 | C/C1=C2/[N-]C(C(CC(N)=O)[C@@]2(C)CCC(=O)NCC(C)OP(=O)([O-])O[C@H]2[C@@H](O)[C@@H](n3cnc4cc(C)c(C)cc43)O[C@@H]2CO)[C@]2(C)N=C(/C(C)=C3N=C(/C=C4N=C1C(CCC(N)=O)C\4(C)C)[C@@H](CCC(N)=O)[C@]\3(C)CC(N)=O)[C@@H](CCC(N)=O)[C@]2(C)CC(N)=O.CC(=O)O.[Co] (stereo partly drawn) | inactive
41 | CC1(C)OC[C@@H]2O[C@@]3(C(=O)O)OC(C)(C)O[C@@H]3[C@@H]2O1 | inactive
42 | Cc1ccccc1N1C(=O)c2cc(N)ccc2N/C1=C\F | inactive
43 | CCC(C(=O)O)C1OC(C(C)C(O)C(C)C(=O)C(CC)C2OC3(C=CC(O)C4(CCC(C)(C5CCC(O)(CC)C(C)O5)O4)O3)C(C)CC2C)C(C)CC1C (stereo not drawn) | 95.3 nM (active)
44 | O=C1C(I)=CC(=C(c2cc(I)c(O)c(I)c2)c2ccccc2C(=O)O)C=C1I | inactive
45 | NC(=O)NC(CCC(=O)O)C(=O)O (stereo not drawn) | inactive
46 | COC1CC2CCC(C)[C@](O)(O2)C(=O)C(=O)N2CCCCC2C(=O)OC(C(C)CC2CCC(O)C(OC)C2)CC(=O)C(C)/C=C(/C)C(O)C(OC)C(=O)C(C)CC(C)C=CC=C/C=C\1C (stereo partly drawn) | 7570 nM (active)
47 | CC(=O)OCC(=O)[C@@]1(O)CCC2C3C[C@H](C)C4=CC(=O)C=CC4(C)C3C(O)CC21C (stereo partly drawn) | inactive
48 | CN[C@H](C)CCC=C(C)C | 2130 nM (active)
49 | CC1(C)C2CC[C@]1(C)[C@@H](O)C2 | inactive
50 | OCC1O[C@H](Oc2ccc(O)cc2)C(O)C(O)C1O (stereo partly drawn) | inactive
51 | Nc1nc(F)nc2c1ncn2[C@@H]1O[C@H](CO)[C@@H](O)[C@H]1O | inactive
52 | CC1OC(OC2CCC3(C)C(CCC4C3CC(O)C3(C)C(C5=CC(=O)OC5)CCC43O)C2)CC(O)C1OC1CC(O)C(OC2CC(O)C(OC3OC(CO)C(O)C(O)C3O)C(C)O2)C(C)O1 (stereo not drawn) | inactive
53 | CC1OC(OCC2OC(Oc3c(-c4ccc(OCCO)c(OCCO)c4)oc4cc(OCCO)cc(O)c4c3=O)C(O)C(O)C2O)[C@@H](O)C(O)C1O (stereo partly drawn) | inactive
